Among the data in PubChem BioAssay (NCATS) are Potency values, retold here.

Records with an inconclusive call do not appear. A call without a number means that no potency is given here. Active and inactive are the calls of the source. Calls come from the whole dose curve; as a rule, active = well fitted inhibition curve with a large enough effect; inconclusive = small, poorly fitted or top-dose-only effect; inactive = flat fitted curve, though single readings scatter.
Potency is the fitted concentration of half-maximal effect.

This experiment in a line: qHTS for Inhibitors of Plasmodium falciparum (DD2) proliferation (AID 504314). As to conditions: P. falciparum Dd2 in erythrocytes, SYBR Green growth, 72 h; series mostly up to 1.12 µM. In a few lines: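 Infected RBCs, 0.3% parasitemia, 2.5% Hct; compound 72 h, 37C/5% CO2; lyse + SYBR Green I, RT overnight, dark; read ex485/em535; normalize to DMSO and artemisinin 0.29 uM.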
Turning to `COC(=O)C1=C(C(=O)OC)[C@@H]2Nc3ccccc3[C@@]23C[C@@H](C(=O)OC)N(C(=O)c2ccco2)C3=N1`, the Potency result was “inactive”.
Regarding `C=CCNC(=O)N1CCc2nc(COc3ccccc3)c3c(c2C1)CO[C@@H](C)C3`, the Potency result is “inactive”.
The result for `COC(=O)N[C@@H](c1ccccc1)[C@]1(C(=O)OC)CCCC1=O` reads “inactive”; that for `COc1cccc([C@@H]2Oc3ccc(Br)cc3C(=O)[C@@H]2OC(=O)Nc2cc(OC)c(OC)c(OC)c2)c1`, “inactive”.
The result for `COC(=O)CCC(=O)OC1(C)C(=O)C2=CN(Cc3ccc(OC)cc3)C(c3ccc(OC)cc3)=CC2=C(Br)C1=O` (stereo not given) reads “inactive”.
On to `COC(=O)C1=C(C(=O)OC)[C@@H]2N(C)c3ccc(OC)cc3[C@@]23C[C@@H](C(=O)OC)N(S(=O)(=O)c2ccc4c(c2)OCCN4C)C3=N1`, for which the Potency entry is “inactive”.
For the molecule `C=CCN1c2ccccc2[C@]23C[C@@H](C(=O)OC)N(C(=O)C4CCC4)C2=NC(C(=O)OC)=C(C(=O)OC)[C@H]13`, the Potency result was “inactive”.
In the case of `CCCCc1nc2c(c3c1C[C@H](C)OC3)CN(S(=O)(=O)c1ccc3c(c1)OCCN3C)CC2`, the Potency entry was “inactive”.
As to `CCCCc1nc2c(c3c1C[C@H](C)OC3)CN(C(=O)Cc1cccc(OC)c1)CC2`, the Potency entry was “inactive”.
For `C=CCN1C=C2C(=O)C(C)(OC(=O)CCc3ccccc3)C(=O)C=C2C=C1c1ccc(C#N)cc1` (stereo not given) the value was “inactive”.
Turning to `COC(=O)[C@H]1[C@@H](C)N(Cc2ccccc2)C(=O)N[C@H]1c1ccccc1`, the Potency entry was “inactive”.
The result for `COC(=O)CCCC1=CC2=C(c3ccccc3)C(=O)C(C)(OC(=O)C3CCCC3)C(=O)C2=CN1C1CCCC1` (stereo not given) reads “inactive”; that for `CCN1C(=O)N[C@@H](c2cccc(F)c2)C(C(C)=O)=C1C`, “inactive”; that for `COC(=O)C1=C(C(=O)OC)[C@@H]2Nc3ccccc3[C@@]23C[C@@H](C(=O)OC)N(S(=O)(=O)c2cccs2)C3=N1`, “inactive”.
Consider `C[C@@H]1C[C@](C)(C(=O)c2ccc3ccccc3c2)C=C1c1ccc2ccccc2c1`, for which the Potency entry is “inactive”.
For `COC/C=C/C1=CC2=CC(=O)C(C)(OC(=O)c3cnc4ccccc4n3)C(=O)C2=CN1Cc1ccc2c(c1)OCO2` (stereo not given) the value was “inactive”.
As for `CC#CCN1c2ccccc2[C@]23CCC(=O)N(CCCOC(C)C)C2=NC(C(=O)OC)=C(C(=O)OC)[C@H]13`, the Potency result was “inactive”.
Turning to `COC(=O)[C@H]1[C@H](CCc2ccccc2)NC(=O)N(Cc2ccccc2)[C@@H]1C`, the Potency entry was “inactive”.
As to `COC(=O)C1=C(C(=O)OC)[C@@H]2N(C)c3ccccc3[C@@]23C[C@@H](CO)N(C(=O)c2cc(C)oc2C)C3=N1`, the Potency entry was “inactive”.
Regarding `COC(=O)[C@@]1(C=C2c3ccc(F)cc3[C@@H](OC)[C@@H]2C)[C@@H]2CC=C[C@@H]21`, the Potency result was “inactive”.
The result for `COC/C=C/C1=CC2=CC(=O)C(C)(OC(=O)c3cnc4ccccc4n3)C(=O)C2=CN1c1ccc(OC)cc1` (stereo not given) reads “inactive”; that for `COc1ccc2c(c1)O[C@@H](c1cccc(C(F)(F)F)c1)[C@H](OC(=O)N[C@H]1CCCc3ccccc31)C2=O`, “inactive”; that for `C[C@@H](c1ccccc1)N1C(=O)[C@@H]2[C@H]3[C@H](O)[C@H](O)CC(=NNC(=O)OCc4ccccc4)[C@@H]3CC[C@H]2C1=O`, “inactive”.
The result for `COC(=O)C1=C(C(=O)OC)[C@@H]2N(Cc3ccccc3)c3ccccc3[C@@]23C[C@@H](C(=O)OC)N(C(=O)COCc2ccccc2)C3=N1` reads “inactive”; that for `C[C@H]1Cc2c(-c3ccccc3)nc3c(c2CO1)CN(C(=O)c1cc(I)ccc1F)CC3`, “inactive”; that for `C=CC1=C2C=C(C3CC3)N(Cc3ccco3)C=C2C(=O)C(C)(OC(=O)c2ccco2)C1=O` (stereo not given), “inactive”.
The result for `CC(C)CON=C1C[C@@H](O)[C@@H](O)[C@@H]2[C@H]3C(=O)N(C4CCCCC4)C(=O)[C@@H]3CC[C@H]12` reads “inactive”; that for `CC1(OC(=O)CCc2ccccc2)C(=O)C=C2C=C(c3ccc(C#N)cc3)N(CCc3c[nH]c4ccccc34)C=C2C1=O` (stereo not given), “inactive”; that for `CCCNC(=O)N1C2=NC(C(=O)OC)=C(C(=O)OC)[C@@H]3Nc4ccccc4[C@]23C[C@H]1C(=O)OC`, “inactive”.
As for `CCCC[C@]12Cc3cc(OC)c(OC)cc3[C@H](O1)C1=C(O2)C(=O)c2ccccc2C1=O`, the Potency is 3 µM (active).
On to `CCOC(=O)OC[C@H]1O[C@H](c2ccccc2)C=C[C@H]1OC(=O)OCC`, for which the Potency entry is “inactive”.
For `O=C(C=Cc1ccc2c(c1)OCO2)c1ccccc1` the value was “inactive”.
Regarding `CC1(OC(=O)CCc2ccccc2)C(=O)C=C2C=C(c3ccc(C#N)cc3)N(Cc3ccco3)C=C2C1=O` (stereo not given), the Potency entry was “inactive”.
For `COC(=O)C1=C(C(=O)OC)[C@@H]2N(C)c3ccccc3[C@@]23C[C@@H](C(=O)OC)N(S(=O)(=O)c2ccc(OC)cc2)C3=N1` the value was “inactive”; for `CCN1C(=O)N[C@H](c2ccc(Br)cc2)C(C(=O)OC)=C1C`, “inactive”; for `COC(=O)CCC(=O)OC1(C)C(=O)C2=CN(c3ccccc3)C(c3ccc(OC)cc3)=CC2=C(Br)C1=O` (stereo not given), “inactive”.
Turning to `COC(=O)[C@@H](NC(=O)N1CCc2nc(-c3ccccc3)c3c(c2C1)CO[C@@H](C)C3)C(C)C`, the Potency result is “inactive”.
`COC(=O)CC=C[C@@H](C)[C@H](OC)c1cc(F)ccc1Br`: the Potency result is “inactive”.
For the molecule `COC(=O)[C@@H]1[C@@H](C)N(CCc2cc(OC)c(OC)c(OC)c2)C(=O)N[C@H]1c1ccccc1`, the Potency result was “inactive”.
The result for `COc1cccc([C@@H]2Oc3ccc(Br)cc3C(=O)[C@@H]2OC(=O)Nc2ccc(OC(F)F)cc2)c1` reads “inactive”.
